Screens: PubChem BioAssay, National Center for Advancing Translational Sciences (NCATS)
Most compounds without a hit are left out; they make up all but 13% or so of the library.
Pf growth 48h: inhibits P. falciparum growth in the first generation, 48 h. AID 504832. Potency, µM (highest dose often 28.7 µM), for inactives: at the top dose activity change, negative = inhibition, most hits filed as inhibitors. P. falciparum luciferase growth in erythrocytes, 48 h. actives 5.9% (n = 310,000); note: potency is the fitted concentration of half-maximal effect
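First compound was added to culture medium, then infected red cells at 0.1% parasitemia and 2% hematocrit (final). After incubation at 37 C under 5% CO2, luciferase detection reagent was dispensed and light output recorded.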
Pf growth 96h: inhibits malaria parasite growth, 96 h | P. falciparum luciferase reporter growth, 96 h | Potency, µM (titrated, usually from 28.7 µM), for inactives: top-dose activity change, negative = inhibition, actives largely listed as inhibitors | actives 6.9% (n = 320,000); note: potency is the fitted concentration of half-maximal effect
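Readout is luminescence from an integrated firefly luciferase in P. falciparum. Red cells, 2% hematocrit and 0.05% parasitemia final, were cultured with compound through two parasite generations (96 hours) at 37 C, 5% CO2.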
HCV inh: blocks hepatitis C virus; Huh7.5.1 HCVcc-Cre infection, luciferase reporter, 44 h; Potency, µM (titrated, usually from 41.8 µM), without a hit: at the highest dose activity change, negative = inhibition, usual class: inhibitors; actives 3.4% (n = 340,000); AID 651820; note: potency is the fitted concentration of half-maximal effect
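Cells (1,000/well) were plated 4 h before compound, then infected with HCVcc-Cre virus (~0.5 moi). After 44 h further culture, infection was read as luciferase luminescence following a 15 min substrate incubation at room temperature.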
HCMV inh: inhibitors of human cytomegalovirus; actives 4.5% (n = 410,000); activity change, negative = inhibition, % at 57.5 µM; AID 1259415; HFF cells, HCMV-luciferase reporter, 72 h; stronger effect = lower value; in the data active = activity change below about -60%; inconclusive = no clear call, values can overlap the other calls; inactive = above about -39%
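Two-dose cell screen: HFF monolayers treated with compounds and infected with luciferase-expressing HCMV at 1 PFU/cell, 72 h at 37C, then lysed for luciferase measurement.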
An asterisk follows results filed as active; ? = inconclusive; . = not tested or not shown; [ ] = dose if it differs, or a comment. Unless noted, calls come from the whole dose curve; as a rule, active = well fitted inhibition curve with a large enough effect; inconclusive = small, poorly fitted or top-dose-only effect, or another doubt; inactive = no such curve, though single readings can be large or run the other way. % is set by controls: 0 for no effect and ±100 for the full control effect.

SMILES	Pf growth 48h	Pf growth 96h	HCV inh	HCMV inh
COc1ccc(-c2c(C)nn3c(C(F)(F)F)cc(-c4ccccc4)nc23)cc1	.	.	.	-4.7
Cc1cnc(NC(=O)c2ccc(F)c(S(=O)(=O)N3CCOCC3)c2)s1	?	-42.9%	?	-104.9*
COC(=O)c1ccc(C2c3c(oc4cc(C)c(C)cc4c3=O)C(=O)N2c2ccccn2)cc1 (stereo unspecified)	.	.	.	-3.7
C[C@@H](NC(=O)CN(c1ccccc1)S(=O)(=O)N(C)C)c1ccccc1	.	.	.	-105.2*
CCn1c(=NC(=O)c2ccc(S(=O)(=O)N3CCOCC3)cc2)sc2cccc(OC)c21	?	?	10µM*	-31.3
COc1ccc(OC)c(CCNC(=O)c2nc(-c3ccc(Cl)cc3)n3c2CCCCC3)c1	.	.	.	1.0
COc1cc2cc(CN(Cc3cccs3)C(=S)Nc3ccc(C)cc3)c(=O)[nH]c2cc1OC	?	-10.3%	-32.0%	-69.2*
O=C(CSc1ncn[nH]1)N1N=C2/C(=C/c3ccccc3)CCCC2C1c1ccccc1 (stereo unspecified)	?	7.38µM*	-24.6%	-90.2*
COc1ccccc1C(=O)NCCC(=O)Nc1ccc(S(=O)(=O)N2CC(C)CC(C)C2)cc1 (stereo unspecified)	?	14.7µM*	?	-24.8
CCOC(=O)C(C)n1cnc2c(nnn2Cc2ccc(Cl)cc2)c1=O (stereo unspecified)	.	8.28µM*	-10.2%	-2.4
O=C(NC1CCCCC1)N1CCN(S(=O)(=O)c2ccc(F)cc2)CC1	-1.8%	?	19.1%	3.9
Nc1nonc1C(=O)N/N=C/c1cc(Br)ccc1O	4.15µM*	13.0%	11.2µM*	-8.1
CCCN1CCN(CCCNC(=O)Cn2c(-c3cccs3)cc3cc(Cl)ccc32)CC1	.	.	.	-33.3
CCOc1ccc(CCNC(=O)C2Cc3ccccc3N2C(=O)CC)cc1 (stereo unspecified)	.	.	.	4.0
O=C(N/N=C\c1cc(Br)ccc1O)c1ccc(S(=O)(=O)N2CCCCC2)cc1	5.22µM*	-10.5%	3.55µM*	-100.0*
Clc1cccc(CN2C3=NCCCN3c3ccccc32)c1	-17.0%	?	?	-33.3
CCCCn1c(=N)n(CC(O)c2ccccc2)c2ccccc21 (stereo unspecified)	2.08µM*	13.1µM*	?	?
COc1cc(-c2cc(C(=O)Nc3cc(S(=O)(=O)N4CCOCC4)ccc3C)c3ccccc3n2)cc(OC)c1OC	2.94µM*	1.04µM*	?	.
Clc1ccc(OCc2nc3ccccc3[nH]2)cc1	203.3%	?	11.2µM*	36.8
CCOC(=O)c1cc(C)n(CC2CCC(C(=O)Nc3cccc(C)c3)CC2)c1C (stereo unspecified)	.	.	.	-38.0
COc1cc2ncnc(NCc3cc(F)ccc3F)c2cc1OC	?	?	1.4%	-8.7
CC(=O)NCCNC(=O)CCCc1nnc2n(C)c(=O)c3sccc3n12	.	.	.	-1.4
COc1ccc(C(c2c(NC(=O)c3ccccc3)sc(C)c2C)N2CCN(CCO)CC2)cc1 (stereo unspecified)	?	?	-8.3%	-9.8
O=C(CCSCc1cnn(-c2ccccc2)c1-n1cccc1)NCc1ccccc1F	.	.	.	-32.0
COc1ccc(/C=N/NC(=O)c2ccncc2)cc1[N+](=O)[O-]	28.9%	4.15µM*	21.8%	-39.7
SMILES	Pf growth 48h	Pf growth 96h	HCV inh	HCMV inh
COc1ccc(-c2ncncc2-c2ccc(Cl)cc2)c(O)c1	8.28µM*	7.38µM*	-15.4%	0.0
COc1ccccc1Oc1ccc(-c2cnc3ccccc3n2)cc1[N+](=O)[O-]	?	69.1%	?	-87.5*
CCC(=O)N1CCN(c2ccc(Cl)cc2NC(=O)c2ccc(N3CCCC3)c([N+](=O)[O-])c2)CC1	?	1.85µM*	?	-28.6
Cc1cccc(-n2ncc3c(NCc4cccnc4)ncnc32)c1	91.1%	108.4%	-29.0%	132.5
O=C(Nc1ccc(SC(F)F)cc1)c1cc(-c2ccncc2)nc2ccccc12	?	5.22µM*	?	-40.0
O=C(NCc1ccccc1F)c1cc2ccccn2n1	.	.	.	80.0
CCN1C(=O)[C@@H]2[C@@H](c3ccc(-c4ccc(Cl)c(Cl)c4)c(OC)c3)N3CCCC[C@@]3(C(=O)OC)[C@@H]2C1=O	2.62µM*	?	?	-5.6
COc1ccc(Cl)cc1NC(=O)NC(C)C	1.9%	-39.9%[5.75 µM]	?	-100.8*
